“And” between values parts separate entries of the source, which are not always exact repeats. Equal entries are not always repeated. The campaign covered roughly 1,100 compounds. About 860 (78%) were called active. Another 19% or so got no clear call; they are omitted. The set was probably picked from earlier hits. The list shows a part of the results. Unmarked numbers belong to inactive results. The call rests on the fitted dose curve; in most records, active means well fitted activation curve with a large enough effect; inconclusive means small, poorly fitted or top-dose-only effect; inactive means flat fitted curve, though single readings scatter.
Potency means the concentration at half of the fitted maximal effect.

A short description of the assay: qHTS of Nrf2 Activators: Hit Validation in Primary Assay. Further: nearly all actives have a fitted effect of over 70% in size. On activation: 0% is about no effect. The conditions noted are these: Nrf2/ARE reporter cell assay; Potency: activation; series mostly up to 46.1 µM; activation: at the top concentration. The procedure, abridged:
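Luminescence from Steady-Glo lysis reagent, read after 30 min, reported ARE-luciferase activity in AREc32_fluc stable cells. Compounds were tested at several concentrations, incubated 24 h at 37 °C with 5% CO2 following overnight seeding.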
A general note: Quantitative high-throughput screening tests each substance at several concentrations.
As to `Cc1ccc(C)c(/C=N/Nc2ccccn2)c1`, the Potency was 6.51 µM (active).
Take `O=c1[nH]c(O)c(/C=C2\C=Nc3ccc(Br)cc32)[nH]1`: the Potency was 8.2 µM (active).
Take `COc1cccc(/C=C2/CCC(CN(C)C)C2=O)c1` (stereo not drawn): the Potency is 3.66 µM (active).
On the same count and under the same terms, the value for `[O-][n+]1onc2c3ccnnc3ccc21` was 10.3 µM (active); that for `O=[N+]([O-])c1cc2c(cc1Br)-c1ccccc1C2` was 2.31 µM (active).
In the case of `CCc1nn2c(-c3ccco3)ccnc2c1-c1ccccc1`, the “activation” value was 9.08%.
As for `COc1ccc2[nH]c3c(NCc4ccco4)ncnc3c2c1`, the Potency was 2.59 µM (active).
For `COc1ccc(N2C(=O)/C(=C\c3ccco3)N=C2SCC(N)=O)cc1Cl`, the Potency is 1.64 µM (active).
As for `CC1CCc2c(cc(-c3ccccc3)n2-c2ccc(C(=O)NC(C)C)cc2)C1` (stereo not drawn), the Potency was 23.1 µM (active).
Still for that read-out and setting: under `Cc1cccc(C)c1NC(=S)NC(=O)c1cccc(Cl)c1` stands 3.26 µM (active).
For the compound `COCCN(C(=O)c1ccco1)c1nc(-c2ccccc2)cs1`, the Potency was 20.6 µM (active).
Regarding `O=C(Nc1nccs1)c1cc(-c2ccco2)nc2ccccc12`, the Potency was 8.2 µM (active).
As for `CC1(C)CC[C@]2(C(=O)n3ccnc3)CC[C@]3(C)[C@H](C(=O)C=C4[C@@]5(C)C=C(C#N)C(=O)C(C)(C)[C@@H]5CC[C@]43C)[C@@H]2C1`, the Potency was 0.092 µM (active).
As for `[O-][n+]1onc2c3cc(-c4ccccc4)nnc3ccc21`, the Potency was 8.2 µM (active).
On the same count and under the same terms, under `Oc1ccccc1-n1nc2ccc3nonc3c2n1` stands 11.6 µM (active); under `Cc1sc2ncnc(SCc3ccco3)c2c1C`, 2.91 µM (active).
For the compound `COc1ccc(Cl)cc1NC(=O)CSc1c2c(nc3ccccc13)CCC2`, the Potency was 18.4 µM (active).
The same measure, in the same setting: under `C/C(=N\Nc1ccc(F)cc1F)c1ccc(Br)s1` stands 16.4 µM (active); under `COc1cc(OC)cc(-c2nc3ccccc3s2)c1`, 13 µM (active).
Still for that read-out and setting: under `O=C(CCNc1cc(Cl)cc(Cl)c1)c1cccs1` stands 6.51 µM (active); under `CCCc1cc(C(N)=O)c(NC(=O)c2ccco2)s1`, 4.61 µM (active).
Turning to `COC(=O)c1ccc2nc(-c3ccc(F)cc3)c(CC3CCCCC3)n2c1`, the Potency is 9.2 µM (active).
On the same count and under the same terms, under `Clc1ccccc1NN=Cc1ccccn1` stands 5.8 µM (active).
In the case of `Oc1ccc(NCc2cccc(OCc3ccc(F)cc3)c2)cc1`, the “activation” value was 21.5%.
As for `Cc1ccc(-c2nc3cccnc3s2)cc1NC(=O)c1ccco1`, the Potency was 8.2 µM (active).
With `O=C(Nc1ccccc1C(=O)N/N=C/c1ccco1)c1ccc(F)cc1`, the Potency is 2.31 µM (active).
Regarding `N#Cc1c(-c2ccco2)cc(-c2ccccc2)[nH]c1=O`, the Potency was 1.64 µM (active).
For the compound `O=C(Nc1cc(-c2nc3ncccc3o2)ccc1Cl)c1cccs1`, the Potency is 4.11 µM (active).
Same read-out and setting: under `O=C1S/C(=C\C=C\c2ccco2)C(=O)N1c1ccccc1` stands 5.8 µM (active); under `COc1ccc(Cl)cc1NC(=O)c1cc(C)no1`, 10.3 µM (active).
The same measure, in the same setting: the value for `Oc1ccc(Cl)cc1N=Cc1sc2ccccc2c1Cl` was 6.51 µM (active); that for `COc1ccc([N+](=O)[O-])cc1C1NN=C(c2ccccc2O)S1` (stereo not drawn) was 2.91 µM (active).
Still for that read-out and setting: the value for `c1coc(-c2ccnc3nc(-n4cccc4)nn23)c1` was 4.11 µM (active).
`Cc1sc(NC(=S)NC(=O)c2ccccc2)c(C#N)c1C`: the “activation” value was 17%.
With `O=c1c2ccccc2oc2cc(Br)ccc12`, the Potency is 2.59 µM (active).
Turning to `Clc1cc(Cl)cc(Nc2ncnc(-n3cccc3)n2)c1`, the Potency is 2.59 µM (active).
Take `O=C(CSc1ccc(-c2ccco2)nn1)N1CCCCC1`: the Potency is 1.84 µM (active).
For the compound `C=CCSc1nccc(-c2cc(Cl)sc2Cl)n1`, the Potency is 6.51 µM (active).
Take `CCOc1cc(/C=C/c2ccc3cccc([N+](=O)[O-])c3n2)cc(Cl)c1O`: the Potency is 0.517 µM (active).
As for `CCCn1c(-c2cccs2)nc2nc3ccccc3nc21`, the Potency is 1.84 µM (active).
In the case of `CCn1c(SCC(=O)N/N=C/C=C\c2ccco2)nc2ccccc21`, the Potency was 1.84 µM (active).
Same read-out and setting: under `CCNc1ccc(-c2nc(-c3ccco3)no2)cc1[N+](=O)[O-]` stands 1.46 µM (active); under `O=C(Nc1ccc(OC(F)F)cc1)c1ncc(Cl)c(Cl)c1Cl`, 16.4 µM (active).
The same measure, in the same setting: the value for `N#C/C(=C\c1cccc([N+](=O)[O-])c1)c1ccccn1` was 4.61 µM (active); that for `CCOC(=O)c1ccccc1N/C=C/C(=O)c1ccccc1` was 3.26 µM (active).
For `N#C/C(=C(/O)c1ccco1)c1nc2ccccc2s1`, the Potency was 1.64 µM (active) and 2.06 µM (active).
For the compound `COC(=O)c1ccc2nc(-c3cccc(Br)c3)c(CC3CCCCC3)n2c1`, the Potency is 13 µM (active).
Same read-out and setting: the value for `O=[N+]([O-])c1cncc([N+](=O)[O-])c1Nc1cccc(O)c1` was 14.6 µM (active).
As for `CC(=O)Oc1c(-c2ccco2)oc2ccccc2c1=O`, the Potency was 0.651 µM (active).
On the same count and under the same terms, under `COCCn1c(C(F)(F)F)ccc(NC(=O)c2ccccc2)c1=O` stands 2.31 µM (active); under `O=C1N/C(=N\N=C\c2ccco2)SC1Cc1ccc(F)cc1` (stereo not drawn), 0.731 µM (active).
With `CNc1ccccc(C(=O)/C=C/c2ccccc2OC)c1=O`, the Potency is 20.6 µM (active).
Turning to `N#C/C(=C(/O)c1ccco1)c1nc2ccccc2[nH]1`, the Potency is 2.59 µM (active).
On the same count and under the same terms, under `Oc1ccc(Cl)cc1/C=C/c1ccc2cccc(O)c2n1` stands 4.61 µM (active); under `Nc1c(C(=O)c2cccs2)oc2ccccc12`, 6.51 µM (active); under `Cc1cc(C)c2c(N)c(C(=O)c3ccc(Br)cc3)oc2n1`, 4.11 µM (active).
Regarding `CC(=O)Nc1ccc2nc(NC(=O)c3ccco3)sc2c1`, the Potency is 4.11 µM (active).
Regarding `O=C1N/C(=C\c2ccsc2)C(=O)N1Cc1ccc(F)cc1`, the Potency was 1.64 µM (active).
For the compound `FC(F)(F)c1cc(-c2ccco2)nc(NCc2ccco2)n1`, the Potency was 11.6 µM (active).
For `C#CCOc1ccc(/C=C2\SC(=S)N(Cc3cccnc3)C2=O)cc1`, the Potency is 4.61 µM (active).
On the same count and under the same terms, under `O=C(CSc1nccc(-c2cccs2)n1)Nc1cccc(Cl)c1Cl` stands 2.31 µM (active).
Consider `CCOc1ccc(Br)cc1-c1noc(-c2cccs2)n1`, for which the Potency is 2.31 µM (active).
On to `CCC1C/C(=C/c2cccs2)C(=O)/C(=C/c2cccs2)C1` (stereo not drawn), for which the Potency was 2.31 µM (active).
In the case of `Cc1sc2c(c1C)C(=O)NC(c1ccccc1F)N2` (stereo not drawn), the Potency is 20.6 µM (active).
Regarding `COC(=O)c1sccc1NC(=O)c1cccc(F)c1`, the Potency is 18.4 µM (active).
As for `CCc1c(C)sc(NC(=O)c2ccco2)c1C#N`, the Potency was 7.31 µM (active).
Same read-out and setting: the value for `Clc1ccc(-c2nnc(-c3cccc4ccccc34)o2)cc1` was 1.84 µM (active); that for `Nc1nc(Nc2ccccc2F)nc(NCc2ccco2)c1[N+](=O)[O-]` was 2.31 µM (active).

(Values after PubChem BioAssay AID651593 (National Center for Advancing Translational Sciences (NCATS), 2012).)
